Screening results deposited in PubChem BioAssay by National Center for Advancing Translational Sciences (NCATS).
FLuc counter – firefly luciferase modulation, counter-screen for miR-21 project; actives 6.9% (n = 360,000); purified FLuc, Km substrates, luminescence inhibition; AID 588342; Potency, µM (highest dose often 57.5 µM), for inactives: top-dose activity change, negative = inhibition, actives largely listed as inhibitors;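 note: plate controls were vehicle for no effect and reference inhibitor for full effect; nearly all actives have a fitted effect of over 55% in size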
Target sequence (P08659 whole entry, looked up): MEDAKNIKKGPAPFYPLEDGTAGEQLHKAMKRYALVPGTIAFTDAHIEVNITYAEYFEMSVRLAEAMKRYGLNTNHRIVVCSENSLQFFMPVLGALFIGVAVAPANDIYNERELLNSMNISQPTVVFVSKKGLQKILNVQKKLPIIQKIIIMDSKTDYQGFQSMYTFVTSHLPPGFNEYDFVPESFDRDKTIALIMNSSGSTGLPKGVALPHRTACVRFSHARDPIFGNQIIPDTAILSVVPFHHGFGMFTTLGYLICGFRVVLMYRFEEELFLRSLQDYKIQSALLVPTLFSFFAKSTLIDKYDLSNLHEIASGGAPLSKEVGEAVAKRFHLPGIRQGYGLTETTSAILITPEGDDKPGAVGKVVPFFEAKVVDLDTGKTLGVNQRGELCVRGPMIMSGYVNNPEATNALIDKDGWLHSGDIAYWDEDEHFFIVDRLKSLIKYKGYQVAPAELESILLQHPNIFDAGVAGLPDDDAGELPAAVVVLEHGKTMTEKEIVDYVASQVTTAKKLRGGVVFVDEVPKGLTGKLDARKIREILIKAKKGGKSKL
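Biochemical qHTS of compounds, final roughly 60 µM downward over six points, against 10 nM purified firefly luciferase using Km concentrations of substrates (10 uM D-luciferin, 10 uM ATP) in Tris acetate pH 7.5 buffer; luminescence output.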
SMN2 splice up – SMN2 splice variant enhancement | HEK293 SMN2-luciferase splicing reporter, luminescence, 30-36 h | Potency, µM (series often up to 46.1 µM), inactives show at the top dose activity change, positive = activation, usual class: activators | actives 2.8% (n = 210,000); note: % of control where 0% means no effect; nearly all actives have a fitted effect of over 55% in size
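HEK293 cells carry an SMN2 […]–luciferase reporter in which exon 7 inclusion puts luciferase in frame. Cells were plated 10-12 h before compound addition, then incubated 30-36 h at 37C. ONE-Glo luminescence was read; sodium butyrate at 4.5 mM final served as control.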
Rab9 promoter act – Rab9 promoter activation. Huh7 Rab9 promoter-luciferase reporter, luminescence, 24 h. Potency, µM (series often up to 9.22 µM), without a hit: top-dose activation, negative = inhibition, most hits filed as activators. actives 2.8% (n = 320,000); note: % of control where 0% means no effect; nearly all actives have a fitted effect of over 60% in size
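Luciferase signal after 10 min detection reagent at ambient indicates Rab9 promoter upregulation; stably transfected Huh7 cells were treated 24 h with compound in DMSO at 37 °C, 5% CO2.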
ELG1 repair inh – inhibitors of ELG1-dependent DNA repair in HEK293T cells | HEK293T ELG1-luciferase reporter, luminescence, 16 h; DNA damage induced by 5-fluorouridine | AID 504467 | Potency, µM (top dose mostly 46.1 µM), for the others: at the top dose activity change, negative = inhibition, actives largely listed as inhibitors | actives 2.3% (n = 330,000); note: % is set by controls: 0 for no effect and ±100 for the full control effect; nearly all actives have a fitted effect of over 55% in size
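Luminescence from the luciferase reporter, measured 30 min after ONE-Glo reagent at room temperature, was the read-out. Beforehand, 2,000 cells per well were exposed for 16 hr at 37 °C to 5-fluorouridine together with compound or vehicle.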
ELG1 genotoxic – genotoxicity induction in ELG1-luciferase HEK293T cells; HEK293T ELG1-luciferase reporter, luminescence, 16 h; Potency, µM (top dose mostly 46 µM), inactives show at the top dose activity change, positive = activation, usual class: activators; actives 1.3% (n = 330,000); AID 504466; note: % of control where 0% means no effect; nearly all actives have a fitted effect of over 60% in size
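Reporter readout depends on ELG1 protein level, which increases with genetic stress. After 16 hr compound exposure at 37 °C, luciferase activity was quantified using ONE-Glo.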
NPC1 prom act – NPC1 promoter activation; Huh7 NPC1 promoter luciferase reporter, 24 h; Potency, µM (series often up to 9.22 µM), for the others: at the highest dose activation, actives largely listed as activators; actives 2.4% (n = 320,000); AID 485313; note: % of control where 0% means no effect; nearly all actives have a fitted effect of over 60% in size
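Stable NPC1-promoter luciferase Huh7 line; cpd (DMSO) 24 h, 37 °C, 5% CO2; Amplite luciferase reagent 10 min RT; luminescence readout. qHTS format.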
ELG1 FLuc counter – luciferase inhibition in cell-free luciferin readout for ELG1 hits. actives 3% (n = 350). shares compounds with ELG1 repair inh. Potency, µM (series often up to 46.1 µM), for inactives: top-dose activity change, negative = inhibition, hits mostly inhibitors. cell-free firefly luciferase luminescence counter-screen, ViewLux; note: % is set by controls: 0 for no effect and ±100 for the full control effect
ELG1-Luc inh – human ELG1 repair inhibition, luciferase-tagged ELG1 confirmation | shares compounds with ELG1 repair inh | HEK293T ELG1-luciferase levels, luminescence; cells co-treated with 5-fluorouridine | Potency, µM (titrated, usually from 46.1 µM), inactives show top-dose activity change, negative = inhibition, actives largely listed as inhibitors | actives 68% (n = 670) | AID 624248; note: % is set by controls: 0 for no effect and ±100 for the full control effect; nearly all actives have a fitted effect of over 55% in size
ELG1-Luc MMS – MMS-stimulated human ELG1 repair inhibition, confirmed; Potency, µM (highest dose often 46.1 µM), without a hit: at the top dose activity change, negative = inhibition, actives largely listed as inhibitors; actives 53% (n = 670); HEK293T luciferase-tagged ELG1 level, MMS stimulated; shares compounds with ELG1 repair inh; note: % is set by controls: 0 for no effect and ±100 for the full control effect; nearly all actives have a fitted effect of over 60% in size
ELG1 5-FU – confirmation of ELG1 repair inhibitors: viability with 5FU | shares compounds with ELG1 repair inh | cell viability with 5-FU, ELG1-dependent repair | Potency, µM (highest dose often 46.1 µM), without a hit: at the top dose activity change, negative = viability loss, most hits filed as cytotoxic | 670 tested, under 10 active | AID 624250;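 note: ELG1-luc HEK293T cells cotreated with 5-fluorouridine at 10 µM final; viability measured 16 h after compound addition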
ELG1 MMS viab – confirmation of ELG1 repair inhibitors: viability with MMS. shares compounds with ELG1 repair inh. Cell viability with MMS, ELG1-dependent DNA repair. Potency, µM (series often up to 46.1 µM), for inactives: at the highest dose activity change, negative = viability loss, usual class: cytotoxic. actives 33% (n = 670);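 note: ELG1-luc HEK293T cells co-treated with 10 µM MMS; viability read 16 h after compound addition; % is set by controls: 0 for no effect and ±100 for the full control effect; nearly all actives have a fitted effect of over 60% in size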
Cell viab unstim – affects unstimulated cell viability, ELG1 hit counter-screen. shares compounds with ELG1 repair inh. cell viability counter-screen, unstimulated, luminescence. Potency, µM (series often up to 45.9 µM), without a hit: at the highest dose activity change, negative = loss of viability, most hits filed as cytotoxic. actives 8% (n = 900). AID 624252;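 note: compound exposure lasted 16 hours before reading; % is set by controls: 0 for no effect and ±100 for the full control effect; nearly all actives have a fitted effect of over 55% in size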
FLuc enzyme – counter-screen for ELG1 repair inhibitors: firefly luciferase inhibition; shares compounds with ELG1 repair inh; purified firefly luciferase, luminescence counter-screen; Potency, µM (highest dose often 57.5 µM), for the others: at the highest dose activity, negative = inhibition, hits mostly inhibitors; actives 10% (n = 350); note: % is set by controls: 0 for no effect and ±100 for the full control effect
The depositor's hits bear a star; ? = inconclusive; nt = no result shown; [ ] = dose if it differs, or a comment. In the library only some 9.2% were active in any assay of this set; here they are far more common. Calls come from the whole dose curve; as a rule, active = well fitted curve in the direction sought with a large enough effect; inconclusive = small, poorly fitted or top-dose-only effect, or another doubt; inactive = no such curve, though single readings can be large; an effect the other way counts as inactive or inconclusive. Potency is the fitted concentration of half-maximal effect.

SMILES	FLuc counter	SMN2 splice up	Rab9 promoter act	ELG1 repair inh	ELG1 genotoxic	NPC1 prom act	ELG1-Luc inh	ELG1-Luc MMS	ELG1 5-FU	ELG1 MMS viab	Cell viab unstim	others
Cc1ccc(C)c(S(=O)(=O)Nc2ccccc2C(=O)Nc2ccc(S(=O)(=O)Nc3ncccn3)cc2)c1	4%	6%	-5%	11%	1%	0%	nt	nt	nt	nt	nt
COc1ccc(C(=O)c2ccc(Br)cc2)cc1	-11%	-14%	?	1.2µM*	1%	30%	43%	0%	2%	-17%	7%
COc1ccc(-c2nn(-c3ccccc3)cc2C(=O)NCC(c2cccs2)N2CCOCC2)cc1 (stereo not given)	5%	nt	2%	4.6µM*	-19%	0%	14µM*	-1%	?	9%	-14%
O=C1CCCC(=NNC(=O)c2cc3ccccc3cc2O)C1	nt	nt	nt	?	?	nt	nt	nt	nt	nt	-14%
CC(C)CC(=O)NC1CC(=O)N(c2ccc3c(c2)OCCO3)C1 (stereo not given)	-2%	nt	nt	nt	nt	nt	nt	nt	nt	nt	nt
CNc1ccc(/C=C2\C=Cc3ccccc32)cc1	nt	nt	nt	nt	nt	nt	nt	nt	nt	nt	-5%	ELG1 FLuc counter=58%;FLuc enzyme=0.73µM*
COc1ccc(Cl)cc1NC(=O)C(C)OC(=O)c1ccc(NS(=O)(=O)c2ccc3[nH]c(=O)[nH]c3c2)cc1 (stereo not given)	1%	-3%[1.84 µM]	1%	2.9µM*	2%	-2%	2.8µM*	3%	?	-2%	-5%
Cc1nc2cc(-c3ccccc3)nn2c(N)c1-c1ccccc1	nt	nt	0.63µM*	?	1.8µM*	1µM*	nt	nt	nt	nt	0%	ELG1 FLuc counter=58%;FLuc enzyme=0.37µM*
COc1ccc(C(=O)Nc2nc3ccc4nc(C)sc4c3s2)cc1	-10%	-6%	1%	1%	2%	5%	nt	nt	nt	nt	nt
CCC1=Nc2cc(C(=O)NCCCN3CCN(C)CC3)ccc2Sc2ccccc21	3%	nt	5%	?	3%	-6%	nt	nt	nt	nt	nt
